Results reported in PubChem BioAssay AID493170 (National Center for Advancing Translational Sciences (NCATS), 2011).
Inconclusive results are not listed. Entries that show only a call come without a potency. The source made the active and inactive calls. Calls come from the whole dose curve; as a rule, active = well fitted inhibition curve with a large enough effect; inconclusive = small, poorly fitted or top-dose-only effect, or effect the other way; inactive = flat fitted curve, though single readings scatter.

target: Ubiquitin carboxyl-terminal hydrolase 2 (Homo sapiens) (UniProt O75604); assay: Ub-rhodamine 110 based assay for inhibitors Ubiquitin-specific Protease USP2a; conditions: USP2a Ub-rhodamine110 cleavage, fluorescence; series mostly up to 38.3 µM; note: nearly all actives have a fitted effect of over 50% in size
Sequence (O75604 whole entry, looked up): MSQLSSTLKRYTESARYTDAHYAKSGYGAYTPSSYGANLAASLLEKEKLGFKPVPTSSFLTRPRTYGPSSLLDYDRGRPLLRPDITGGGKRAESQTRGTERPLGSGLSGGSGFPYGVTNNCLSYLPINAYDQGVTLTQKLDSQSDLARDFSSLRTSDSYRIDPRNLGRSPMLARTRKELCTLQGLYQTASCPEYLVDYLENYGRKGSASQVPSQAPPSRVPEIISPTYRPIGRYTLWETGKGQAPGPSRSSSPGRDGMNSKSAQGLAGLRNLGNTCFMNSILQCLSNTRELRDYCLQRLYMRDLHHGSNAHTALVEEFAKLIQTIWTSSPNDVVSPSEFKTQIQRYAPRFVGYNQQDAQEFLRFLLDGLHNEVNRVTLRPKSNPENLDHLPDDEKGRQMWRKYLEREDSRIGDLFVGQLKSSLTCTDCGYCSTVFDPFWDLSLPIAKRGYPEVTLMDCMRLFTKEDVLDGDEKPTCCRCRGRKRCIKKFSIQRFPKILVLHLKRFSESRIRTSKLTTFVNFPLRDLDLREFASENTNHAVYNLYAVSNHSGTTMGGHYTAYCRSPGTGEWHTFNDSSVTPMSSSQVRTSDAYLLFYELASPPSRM
Outline: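 Kinetic fluorescence (485/531 nm) read each minute over 7 min after adding Ub-Rhod110 (150 nM final) to USP2a (5 nM final). The enzyme had 30 min RT exposure to compounds beforehand in Tris pH 8.0 buffer with CaCl2, CHAPS and beta-ME.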
Potency is the fitted concentration of half-maximal effect.

| SMILES | Potency |
| --- | --- |
| CCCNC(=O)NCc1ccc(N2CCCC2=O)cc1 | inactive |
| Cc1cccc(N2CCN(C(=O)CCc3nc4ccccc4[nH]3)CC2C)c1 (stereo not given) | inactive |
| CCCOc1ccc(-c2nc(C#N)c(N3CCN(CC)CC3)o2)cc1 | inactive |
| O=C(c1ccc([N+](=O)[O-])cc1)N(Cc1ccc(Cl)cc1)N1C(=O)CCCC1=O | inactive |
| CN(C)c1ccc(-c2ccccc2)nn1 | inactive |
| CC(=O)c1ccc(Nc2ncnc3c2oc2ccccc23)cc1 | inactive |
| O=C(/C(=N/N=C/c1ccc(O)c(O)c1O)c1ccccc1)c1ccccc1 | 2.51 µM (active) |
| Cc1ccccc1C(=O)Nc1ccc2nc3n(c(=O)c2c1)CCC3 | inactive |
| COCCN1Cc2cccc(C(=O)N3CCN(c4cc(C)ccc4C)CC3)c2C1=O | inactive |
| CCn1nc(C(=O)N[C@@H](CCSC)c2nc3ccccc3[nH]2)c2ccccc2c1=O | inactive |
| COCCn1nnnc1CN(CCc1ccccc1)Cc1cc2ccc(C)cc2[nH]c1=O | inactive |
| CCOC(=O)C1CCN(C(=O)COC(=O)c2c(C)c(CC)nc3ccccc23)CC1 | inactive |
| COc1ccc(/C=C2\SC(=O)N(CCC(=O)Nc3ccc(S(=O)(=O)Nc4nccs4)cc3)C2=O)cc1 | 10 µM (active) |
| CCc1nnc(NC(=O)CSc2nccn2-c2cccc(C)c2)s1 | inactive |
| Cc1ccc(C(C(=O)NC2CCCC2)N2CCc3ccccc32)cc1 (stereo not given) | inactive |
| Cc1cc(=O)oc(C)c1C(=O)NCCc1ccccc1 | inactive |
| COc1ccc(/C=N/NC(=O)c2nn(-c3ccccc3)c(=O)c3c(N)scc23)cc1 | 10 µM (active) |
| O=S(=O)(c1cc(Cl)ccc1Cl)N1CCNCC1 | inactive |
| COc1ccc(CC(NC(C)=O)C(=O)NC2CCN(c3nc(C)cc(C)c3C#N)CC2)c(OC)c1 (stereo not given) | inactive |
| COc1ccc(O)c(-c2cc(-c3ccc(F)cc3)n[nH]2)c1 | inactive |

| SMILES | Potency |
| --- | --- |
| O=C(Nn1c(SCc2ccc([N+](=O)[O-])cc2)nc2ccccc2c1=O)c1ccc(F)cc1 | 10 µM (active) |
| COC(=O)C1Sc2[nH]c(=O)sc2C(c2ccc(Cl)cc2)C1C(=O)OC (stereo not given) | inactive |
| CC(=O)c1cccc(NC(=O)C(C)OC(=O)c2cc(=O)[nH]c3ccccc23)c1 (stereo not given) | inactive |
| Cc1ccc(C(=O)NCCNS(=O)(=O)c2ccccc2)cc1 | inactive |
| Cc1noc(/C=C/c2ccco2)c1S(=O)(=O)N1CCC(C(=O)N(C)Cc2ccccc2)CC1 | 10 µM (active) |
| O=[N+]([O-])/C(C(Cl)=C(Cl)Cl)=C(\Sc1ccccc1)N1CCCCC1 | inactive |
| COc1cccc(NC(=O)CSc2nncn2-c2ccccn2)c1 | inactive |
| Cc1ccc(Nc2cc(C)nc(NCc3ccccc3)n2)cc1 | inactive |
| O=[N+]([O-])c1ccc2nc(C(O)C(O)c3nc4ccc([N+](=O)[O-])cc4[nH]3)[nH]c2c1 (stereo not given) | 11.2 µM (active) |
| CCc1ccc([C@@H]2CC=C(C(=O)O)[C@H](c3ccc(C(C)(C)C)cc3)N2S(=O)(=O)c2ccc(C)cc2)cc1 | 10 µM (active) |
| CCC/C(O)=C1\C(=O)CC(C)(C)CC1=Nc1ccc(OC)cc1OC | inactive |
| COc1ccc(C(=O)OCC(=O)c2c[nH]c3ccccc23)c(OC)c1 | inactive |
| Cc1c(NC(=O)C2CCCN2S(=O)(=O)c2ccc(Cl)cc2)c(=O)n(-c2ccccc2)n1C (stereo not given) | inactive |
| Cc1ccc(C(=O)Nc2nnc(CC(=O)N/N=C/c3ccc(O)c(O)c3)s2)cc1 | 4.47 µM (active) |
| CN(C)CCCN1C(=O)C(=O)/C(=C(/O)c2ccncc2)C1c1cccnc1 (stereo not given) | inactive |
| Cc1ccccc1OCCn1nc(C(=O)O)c2ccccc2c1=O | inactive |
| O=C(CN1CCOCC1)Nc1ccc(C2CCCCC2)cc1 | inactive |
| N#CNC(=Nc1cccc(F)c1)SCc1cccc(F)c1 | inactive |
| C=CCNCCOCCOc1ccccc1-c1ccccc1 | inactive |
| COc1ccc(-c2cc(C(F)(F)F)nc(S(C)(=O)=O)n2)cc1 | inactive |
